Read-out in test [1]: C-C motif chemokine 2 (Homo sapiens) (UniProt P13500)
The experiment in a line: BSK_KF3CT_MCP1: BioMAP Diversity Plus: KF3CT Assay for Monocyte Chemoattractant Protein 1 (MCP1/CCL2) Biomarker Activity (AID 2283073). The conditions noted are these: primary human keratinocytes with fibroblasts; actives raise or lower the signal. The method in brief:
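Biomarker MCP-1 is measured by ELISA in primary human keratinocytes co-cultured with foreskin fibroblasts, 24 h after chemical treatment; DMSO serves as the negative control and activity baseline.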

Read-out in test [2]: Matrix Metallopeptidase 9 (MMP9), MMP9 (gene 4318)
Kind of test: BSK_KF3CT_MMP9: BioMAP Diversity Plus: KF3CT Assay for Matrix Metallopeptidase 9 (MMP9) Biomarker Activity (AID 2283074).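 On AC50: MMP9 protein level quantified by ELISA in the co-culture.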 The note with it: primary human keratinocytes with fibroblasts; actives raise or lower the signal. The method in brief:
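Human keratinocyte and foreskin fibroblast co-culture exposed to chemicals for 24 h; MMP9 biomarker measured by ELISA, bidirectional fitting relative to DMSO; cytotoxicity tracked by SRB total protein staining in parallel cultures.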

Read-out in test [3]: urokinase plasminogen activator (uPA), PLAU (gene 5328)
Kind of test: BSK_KF3CT_uPA: BioMAP Diversity Plus: KF3CT Assay for urokinase plasminogen activator (uPA) Biomarker Activity (AID 2283075). The conditions noted are these: primary human keratinocytes with fibroblasts; actives raise or lower the signal. Put shortly: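 Primary human keratinocyte/foreskin fibroblast co-culture exposed to chemical; uPA measured by ELISA at 24 h. Bidirectional fit versus DMSO, with parallel SRB total-protein staining for cytotoxicity.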

Read-out in test [4]: CD40, CD40 (gene 958)
Kind of test: BSK_LPS_CD40: BioMAP Diversity Plus: LPS Assay for CD40 Biomarker Activity (AID 2283076). The note with it: primary human HUVEC with PBMC; actives raise or lower the signal. The method in brief:
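Using a multiplexed primary human co-culture (umbilical vein endothelium plus PBMC), CD40 was read by ELISA 24 h after dosing, with cytotoxicity tracked by sulforhodamine B staining of parallel cultures and activity fitted bidirectionally versus DMSO.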

Read-out in test [5]: Interleukin-8 (IL8), CXCL8 (gene 3576)
The experiment in a line: BSK_LPS_IL8: BioMAP Diversity Plus: LPS Assay for Interleukin-8 (IL8) Biomarker Activity (AID 2283078). The conditions noted are these: primary human HUVEC with PBMC; actives raise or lower the signal. The method in brief: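 In this LPS system, chemical-treated human umbilical vein endothelium/PBMC co-cultures were harvested at 24 h for IL-8 ELISA.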

A short description of test [6]: BSK_LPS_SRB: Viability Assessment in the BioMAP Diversity Plus: LPS Assay (AID 2283079).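 Further: total protein by sulforhodamine B absorbance as a cytotoxicity measure; measured one day after compound addition; fitted in both directions against DMSO so loss or gain of signal counts.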 The conditions noted are these: primary human HUVEC with PBMC. The method in brief: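 Cytotoxicity endpoint in human endothelial–PBMC co-culture: 24 h exposure, then SRB (0.1%) staining, 560 nm read.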
Read-out in test [7]: Interleukin-1 alpha (IL1a), IL1A (gene 3552)
Kind of test: BSK_LPS_IL1a: BioMAP Diversity Plus: LPS Assay for Interleukin-1 alpha (IL1a) Biomarker Activity (AID 2283080). The conditions noted are these: primary human HUVEC with PBMC; actives raise or lower the signal. The method in brief: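 Primary human HUVEC and PBMC co-culture stimulated with LPS is dosed and harvested at 24 h. Both increases and decreases in ELISA-measured IL-1a are scored relative to DMSO.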

Read-out in test [8]: Monocyte Chemoattractant Protein-1 (MCP1), CCL2 (gene 6347)
The experiment in a line: BSK_LPS_MCP1: BioMAP Diversity Plus: LPS Assay for Monocyte Chemoattractant Protein-1 (MCP1) Biomarker Activity (AID 2283081).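 On AC50: secreted MCP-1 protein quantified by ELISA in culture supernatant.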 The conditions noted are these: primary human HUVEC with PBMC; actives raise or lower the signal. Put shortly:
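Values derive from bidirectional fitting against DMSO of ELISA-measured MCP-1 in a human primary endothelial and mononuclear cell co-culture, 24 h after chemical addition under LPS activation.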

A short description of test [9]: BSK_LPS_PGE2: BioMAP Diversity Plus: LPS Assay for Prostaglandin E2 (PGE2) Biomarker Activity (AID 2283082). The conditions noted are these: primary human HUVEC with PBMC; actives raise or lower the signal. The method in brief:
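LPS-activated HUVEC/PBMC co-culture; cmpd dosed, 24 h; PGE2 by ELISA; bidirectional fit vs DMSO; SRB (0.1%, TCA-fixed, 560 nm) in parallel plates for overt cytotox.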

Read-out in test [10]: Macrophage colony-stimulating factor (MCSF), CSF1 (gene 1435)
Kind of test: BSK_LPS_MCSF: BioMAP Diversity Plus: LPS Assay for Macrophage colony-stimulating factor (MCSF) Biomarker Activity (AID 2283083). The conditions noted are these: primary human HUVEC with PBMC; actives raise or lower the signal. The method in brief:
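Bidirectional fit versus DMSO of ELISA-measured M-CSF in co-cultured human umbilical vein endothelial cells and PBMC, sampled 24 h after dosing.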

Read-out in test [11]: Tissue Factor, F3 (gene 2152)
Kind of test: BSK_LPS_TissueFactor: BioMAP Diversity Plus: LPS Assay for Tissue Factor Biomarker Activity (AID 2283084). The note with it: primary human HUVEC with PBMC; actives raise or lower the signal. Put shortly: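 Read-out: CD142 ELISA, 24 h. System: LPS-driven human endothelial/PBMC co-culture. Analysis: up- or down-signal fitted against DMSO.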

Read-out in test [12]: Tumor necrosis factor (Homo sapiens) (UniProt P01375)
The experiment in a line: BSK_LPS_TNFa: BioMAP Diversity Plus: LPS Assay for Tumour Necrosis Factor alpha (TNFa) Biomarker Activity (AID 2283085). The note with it: primary human HUVEC with PBMC; actives raise or lower the signal. Put shortly:
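Read-out is ELISA of TNFa in primary human endothelial cell–PBMC co-cultures at 24 h after compound. Activity in either direction was fitted against DMSO.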

Read-out in test [13]: Vascular cell adhesion molecule 1 (VCAM1), VCAM1 (gene 7412)
Kind of test: BSK_LPS_VCAM1: BioMAP Diversity Plus: LPS Assay for Vascular cell adhesion molecule 1 (VCAM1) Biomarker Activity (AID 2283086). The conditions noted are these: primary human HUVEC with PBMC; actives raise or lower the signal. The method in brief:
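HUVEC + PBMC co-culture, LPS system; compound 24 h; VCAM-1 by ELISA; bidirectional fit vs DMSO control; parallel SRB (0.1%, TCA-fixed, 560 nm) for cytotoxicity.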

Read-out in the next test: CD38, CD38 (gene 952)
The experiment in a line: BSK_SAg_CD38: BioMAP Diversity Plus: SAg Assay for CD38 Biomarker Activity (AID 2283087). The note with it: primary human HUVEC with PBMC; actives raise or lower the signal. Put shortly:
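Human HUVEC plus PBMC co-culture stimulated with superantigen; CD38 measured by ELISA 24 h after chemical dosing. Fluorescence read-out, bidirectional fit against DMSO; cytotoxicity tracked in parallel by SRB and Alamar Blue.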

Read-out in test [14]: CD40, CD40 (gene 958)
The experiment in a line: BSK_SAg_CD40: BioMAP Diversity Plus: SAg Assay for CD40 Biomarker Activity (AID 2283088). The note with it: primary human HUVEC with PBMC; actives raise or lower the signal. Put shortly:
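Endpoint derived by fitting increases or decreases versus DMSO controls. CD40 is detected by fluorescence ELISA in a human vascular co-culture of endothelium and PBMC at 24 h.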

Read-out in the next test: CD69, CD69 (gene 969)
The experiment in a line: BSK_SAg_CD69: BioMAP Diversity Plus: SAg Assay for CD69 Biomarker Activity (AID 2283089).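 On AC50: cell surface CD69 protein quantified by ELISA with fluorescence detection.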 The conditions noted are these: primary human HUVEC with PBMC; actives raise or lower the signal. Put shortly: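 Values derive from bidirectional fitting relative to DMSO vehicle. Cells: umbilical vein endothelium plus peripheral blood mononuclear cells, treated 24 h before fluorescent ELISA for CD69.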

Read-out in test [15]: E-selectin (Homo sapiens) (UniProt P16581)
The experiment in a line: BSK_SAg_Eselectin: BioMAP Diversity Plus: SAg Assay for Eselectin Biomarker Activity (AID 2283091). The note with it: primary human HUVEC with PBMC; actives raise or lower the signal. The method in brief:
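Endpoint values derive from bidirectional fitting relative to DMSO, using ELISA-measured E-selectin in a human vascular co-culture (umbilical vein endothelium plus PBMC) sampled 24 h after dosing.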

Read-out in test [16]: Monokine induced gamma interferon (MIG), CXCL9 (gene 4283)
Kind of test: BSK_SAg_MIG: BioMAP Diversity Plus: SAg Assay for Monokine induced gamma interferon (MIG) Biomarker Activity (AID 2283092). The conditions noted are these: primary human HUVEC with PBMC; actives raise or lower the signal. Put shortly: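 Values reflect bidirectional fitting of ELISA-measured MIG against DMSO vehicle, taken 24 h after dosing of a co-culture of human umbilical vein endothelial cells and peripheral blood mononuclear cells.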

Read-out in test [17]: E-selectin (Homo sapiens) (UniProt P16581)
The experiment in a line: BSK_LPS_Eselectin: BioMAP Diversity Plus: LPS Assay for Eselectin Biomarker Activity (AID 2283077). The conditions noted are these: primary human HUVEC with PBMC; actives raise or lower the signal. The method in brief:
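Dose chemical onto LPS-driven HUVEC/PBMC co-culture; after 24 h, run ELISA for E-selectin; fit up- and down-going responses relative to DMSO control.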

Read-out in test [18]: Monocyte Chemoattractant Protein-1 (MCP1), CCL2 (gene 6347)
The experiment in a line: BSK_SAg_MCP1: BioMAP Diversity Plus: SAg Assay for Monocyte Chemoattractant Protein-1 (MCP1) Biomarker Activity (AID 2283090). The conditions noted are these: primary human HUVEC with PBMC; actives raise or lower the signal. Put shortly: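 MCP-1 levels in the endothelial–PBMC SAg co-culture were quantified by ELISA at 24 h post-dosing; both increases and decreases versus DMSO scored. Cytotoxicity monitored by SRB total protein in parallel cultures.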

Active and inactive are the calls of the source. How the source made its calls: active means hit-call score of the fitted dose curve at least 0.9, where 1 is the maximum; inactive means score below 0.9.

Tumor necrosis factor (Homo sapiens), sequence (P01375 whole entry, looked up): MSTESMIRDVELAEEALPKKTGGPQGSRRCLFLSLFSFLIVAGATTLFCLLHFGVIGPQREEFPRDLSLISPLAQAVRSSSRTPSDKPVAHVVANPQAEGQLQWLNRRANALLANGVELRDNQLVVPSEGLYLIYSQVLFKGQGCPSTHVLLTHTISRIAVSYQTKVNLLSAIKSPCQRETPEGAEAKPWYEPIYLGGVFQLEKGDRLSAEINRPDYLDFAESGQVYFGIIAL
E-selectin (Homo sapiens), sequence (P16581 whole entry, looked up): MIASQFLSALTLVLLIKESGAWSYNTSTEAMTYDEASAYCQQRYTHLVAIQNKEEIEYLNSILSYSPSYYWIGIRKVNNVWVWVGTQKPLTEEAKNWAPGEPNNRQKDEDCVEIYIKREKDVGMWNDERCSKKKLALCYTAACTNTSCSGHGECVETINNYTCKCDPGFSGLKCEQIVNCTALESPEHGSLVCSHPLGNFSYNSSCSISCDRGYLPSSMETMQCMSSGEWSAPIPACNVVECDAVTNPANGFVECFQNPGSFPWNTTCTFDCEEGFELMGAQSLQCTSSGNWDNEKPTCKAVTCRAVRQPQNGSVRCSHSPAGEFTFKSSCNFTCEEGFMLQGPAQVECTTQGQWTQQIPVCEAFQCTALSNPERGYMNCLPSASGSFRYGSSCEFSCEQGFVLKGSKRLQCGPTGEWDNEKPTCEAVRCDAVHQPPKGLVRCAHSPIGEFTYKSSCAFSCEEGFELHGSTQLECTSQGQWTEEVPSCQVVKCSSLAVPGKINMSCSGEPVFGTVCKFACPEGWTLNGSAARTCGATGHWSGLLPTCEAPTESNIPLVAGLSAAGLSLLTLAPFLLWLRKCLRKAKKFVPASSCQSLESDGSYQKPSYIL

With `NC(=NCCCCCCN=C(N)/N=C(\N)Nc1ccc(Cl)cc1)/N=C(\N)Nc1ccc(Cl)cc1`, the AC50 is 6.01 µM (active) in [1]; 2.67 µM (active) in test [2]; 4.99 µM (active) in test [3]; 5.33 µM (active) with CD40, CD40 (gene 958) [4]; 2.36 µM (active) in test [5]; 5.33 µM (active) in test [6]. Also, the AC50 in [7] is 4.94 µM (active); in test [8] it was 4.95 µM (active); in test [10], 4.92 µM (active); in [11] it was 4.98 µM (active); in test [12], 20.5 µM (active); in test [13] it was 6.08 µM (active). For the same compound, the half-maximal activity concentration (AC50) with CD38, CD38 (gene 952) was 8.71 µM (active); with CD40, CD40 (gene 958) [14] it was 5.1 µM (active); with CD69, CD69 (gene 969), 7.57 µM (active); in [15], 5.02 µM (active); in test [16], 7.58 µM (active). In addition, the outcome in test [9] was inactive.

For `CN(C)CCOC(c1ccccc1)c1ccccc1`, the outcome in test [1] is “inactive”; in test [2], “inactive”; in test [3], “inactive”; with CD40, CD40 (gene 958) [4], “inactive”; in [17], “inactive”; in test [5], “inactive”. The outcome in test [6], in test [7], in test [8], in test [9], in test [11] and in [12] was inactive. The outcome in test [13] is “inactive”; with CD38, CD38 (gene 952) it was “inactive”; in the test with CD40, CD40 (gene 958) [14] it was “inactive”; in the test with CD69, CD69 (gene 969), “inactive”; in test [18], “inactive”; in test [15] it was “inactive”.

`C=CC(=C)CC/C=C(\C)CCC=C(C)C`: the outcome in [1] was “inactive”; in test [2], “inactive”; in test [3], “inactive”; with CD40, CD40 (gene 958) [4], “inactive”; in test [17], “inactive”; in [5] it was “inactive”. The result in test [6], in test [7], in test [8], in [9], in [10] and in test [12] was inactive. Moreover, the outcome in test [13] was “inactive”; in the test with CD38, CD38 (gene 952), “inactive”; with CD40, CD40 (gene 958) [14], “inactive”; in the test with CD69, CD69 (gene 969) it was “inactive”; in test [15], “inactive”. The AC50 in [18] was 0.042 µM (active).

The term AC50 denotes the midpoint of the concentration-response curve, whichever way the signal moves.

(Values after PubChem BioAssay (EPA / NIEHS).)
